The source of these data is the supplement of paper PMC6522484.

In test [1] the test system is DLD1. The test is described as follows: cell viability (CellTiter-Glo) relative to plate median (fraction of plate median); higher = more viable cells. The conditions noted are these: 5 µM; treatment time 24 h; reporter: 7TFP. The gist of the method:
(§1)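 Colorectal cancer lines with stably integrated lentiviral TCF/Wnt firefly luciferase reporters received library compounds at a final 5 µM, 24 h after seeding into 384-well plates, for a 24 h exposure. Reported figures are plate-median-normalised firefly luciferase or CellTiterGlo luminescence per well. They average two independent replicates.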
(In general: Cellular ATP, detected with luciferase, serves as a proxy for viable cell number.)

Test [2] relates to HCT116. Described as above. The conditions noted are these: 5 µM; treatment time 24 h; reporter: TCF4/Wnt. The gist of the method: as §1
The subject of test [3] is SW480. The test is described as above. The conditions noted are these: 5 µM; treatment time 24 h; reporter: 7TFP. The gist of the method: as §1
The subject of test [4] is DLD1. Briefly: TCF/Wnt firefly luciferase reporter signal relative to plate median (fraction of plate median); higher = higher Wnt reporter signal. The conditions noted are these: 5 µM; treatment time 24 h; reporter: 7TFP. The gist of the method:
as §1
In general terms: A reporter such as luciferase makes a cellular process visible.

Test [5] concerns SW480. The description is as above. The conditions noted are these: 5 µM; treatment time 24 h; reporter: 7TFP. The gist of the method: as §1
The test system of test [6] is DLD1. The test is described as follows: TCF/Wnt firefly luciferase reporter signal relative to plate median (fraction of plate median); higher = higher Wnt reporter signal. The conditions noted are these: 10 µM, treatment time 24 h. The gist of the method:
(§2)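 Colorectal cancer cell lines stably transduced with lentiviral TCF/Wnt firefly luciferase reporters (7TFP or TCF4/Wnt) were seeded in 384-well plates. 24 h later they received kinase inhibitor library compounds at a final 10 µM for 24 h. Parallel plates were read for firefly luciferase or CellTiterGlo luminescence on a Tecan F500 reader. Each well's signal was normalised to the plate median (webcellHTS2, additive, no log transformation), and the mean of two independent replicates is reported.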

In test [7] the test system is HCT116. Described as above. The conditions noted are these: 10 µM; treatment time 24 h; reporter: TCF4/Wnt. The gist of the method: as §2
Test [8] relates to SW480. Described as above. The conditions noted are these: 10 µM; treatment time 24 h; reporter: 7TFP. The gist of the method:
as §2

± gives the standard deviation of the averaged measurements.

With `NS(=O)(=O)c1cc(C2(O)NC(=O)c3ccccc32)ccc1Cl` (stereo not drawn), the cell viability in the test with DLD1 [1] came to 1.02 ± 0.067; in the test with HCT116 [2], 1.02 ± 0.036; with SW480 [3] it was 0.986 ± 0.1. Further, the “TCF/Wnt firefly luciferase reporter signal” value in the test with DLD1 [4] amounted to 0.958 ± 0.13; in the test on SW480 [5], 0.981 ± 0.025.
Taken in the same sequence, the figures for `CS(=O)(=O)c1ccc(C2=C(c3ccccc3)C(=O)OC2)cc1` were 1 ± 0.037, 1.04 ± 0.042, 0.9705 ± 0.0035, 1.19 ± 0.092 and 1.05 ± 0.071.
For `CO/N=C(\C(=O)N[C@@H]1C(=O)N2C(C(=O)O)=C(COC(N)=O)CS[C@H]12)c1ccco1`, the cell viability with DLD1 [1] amounted to 0.915 ± 0.088; in the test with HCT116 [2], 0.949 ± 0.023; in the test on SW480 [3], 0.938 ± 0.027. The “TCF/Wnt firefly luciferase reporter signal” value came out at 0.976 ± 0.1 in the test with DLD1 [4] and 1.13 ± 0.028 in the test with SW480 [5].
Taken in the same sequence, the figures for `N[C@@H](C(=O)N[C@@H]1C(=O)N2C(C(=O)O)=C(Cl)CS[C@H]12)c1ccccc1` were 0.963 ± 0.029, 0.955 ± 0.064, 0.953 ± 0.028, 0.897 ± 0.079 and 0.742 ± 0.025.
Consider `C=C[C@@]1(C)CC(=O)[C@]2(O)[C@@]3(C)[C@@H](O)CCC(C)(C)[C@@H]3[C@H](O)[C@H](OC(C)=O)[C@@]2(C)O1`, for which the cell viability in the test with DLD1 [1] was determined as 1.09 ± 0.099; in the test with HCT116 [2], 0.942 ± 0.069; in the test on SW480 [3], 1.12 ± 0.021. The “TCF/Wnt firefly luciferase reporter signal” value turned out to be 1.23 ± 0.05 with DLD1 [4] and 1.14 ± 0.099 in the test with SW480 [5].
Taken in the same sequence, the figures for `O=c1cc(-c2ccc(O)cc2)oc2cc(O[C@@H]3O[C@H](CO)[C@@H](O)[C@H](O)[C@H]3O)cc(O)c12` were 0.924 ± 0.044, 1.06 ± 0.093, 1 ± 0.038, 1.02 ± 0.059 and 1.07 ± 0.078.
For `C=C[C@H]1CN2CC[C@H]1C[C@@H]2[C@@H](O)c1ccnc2ccc(OC)cc12`, the cell viability in the test with DLD1 [1] came out at 0.963 ± 0.052; in the test with HCT116 [2], 0.966 ± 0.042; in the test with SW480 [3], 0.977 ± 0.047. Moreover, the “TCF/Wnt firefly luciferase reporter signal” value with DLD1 [4] is 1.21 ± 0.14; in the test with SW480 [5] it was 0.933 ± 0.021.
`CCC(=O)O[C@H]1CC[C@H]2[C@@H]3CCc4cc(O)ccc4[C@H]3CC[C@]12C`: the cell viability in the test on DLD1 [1] was found to be 1.01 ± 0.023; in the test with HCT116 [2], 1 ± 0.16; in the test with SW480 [3], 1.02 ± 0.014. In addition, the “TCF/Wnt firefly luciferase reporter signal” value in the test with DLD1 [4] was found to be 0.888 ± 0.11; with SW480 [5] it was 0.994 ± 0.052.
Regarding `COc1ccc(C2CC(=O)c3ccc(OC)cc3O2)cc1` (stereo not drawn), the cell viability came to 0.994 ± 0.11 with DLD1 [1], 1.08 ± 0.021 in the test with HCT116 [2] and 1.05 ± 0.05 in the test with SW480 [3]. Besides, the entries for the “TCF/Wnt firefly luciferase reporter signal” value in the test on DLD1 [4] and with SW480 [5] were 1.05 ± 0.12 and 0.901 ± 0.021, respectively.
For `CN(C(=O)C(Cl)Cl)c1ccc(OC(=O)c2ccco2)cc1`, in that order: 0.95 ± 0.0014, 0.879 ± 0.2, 1.03 ± 0.021, 0.833 ± 0.14 and 0.934 ± 0.043.
For the compound `Cc1ccccc1-n1c(Cn2nc(-c3cccc(O)c3)c3c(N)ncnc32)nc2cccc(C)c2c1=O`, the “TCF/Wnt firefly luciferase reporter signal” value stood at 1.07 ± 0.042 in the test with DLD1 [6] (reporter: 7TFP), 0.89 ± 0.021 in the test on DLD1 [6] (reporter: TCF4/Wnt), 0.841 ± 0.44 in the test with HCT116 [7] and 1.07 ± 0.12 with SW480 [8].
Regarding `Cc1cc2c(s1)Nc1ccccc1N=C2N1CCN(C)CC1`, the cell viability in the test on DLD1 [1] turned out to be 0.979 ± 0.0057; with HCT116 [2] it was 1.14 ± 0.12; in the test with SW480 [3], 1.03 ± 0.063. In the test with DLD1 [4], the “TCF/Wnt firefly luciferase reporter signal” value worked out at 1.05 ± 0.071.
As to `O[C@H]1[C@H](O)[C@@H](O)[C@H](O)[C@@H](O)[C@H]1O`, the cell viability in the test with DLD1 [1] was 0.938 ± 0.03; with HCT116 [2] it was 0.922 ± 0.097; in the test with SW480 [3], 0.931 ± 0.0057. Besides, the “TCF/Wnt firefly luciferase reporter signal” value in the test on DLD1 [4] was found to be 1.12 ± 0.042; in the test with SW480 [5] it was 1.07 ± 0.035.
Taken in the same sequence, the figures for `NCCCCNCCCN` were 0.936 ± 0.011, 1.03, 0.958 ± 0.05, 1.12 ± 0.16 and 1.12 ± 0.13.
For `Cc1c(N(C)C)c(=O)n(-c2ccccc2)n1C`, in that order: 0.898 ± 0.025, 0.981 ± 0.13, 0.991 ± 0.069, 1.1 ± 0.028 and 0.821 ± 0.057.
For `N=C(N)NCCCCNC(=N)N`, in that order: 0.922 ± 0.0085, 0.978 ± 0.1, 0.965 ± 0.017, 0.994 ± 0.14 and 1.04 ± 0.067.
As for `NS(=O)(=O)c1cc2c(cc1Cl)NC(C1CC3C=CC1C3)NS2(=O)=O` (stereo not drawn), the cell viability in the test with DLD1 [1] was determined as 0.973 ± 0.052; in the test with HCT116 [2], 0.962 ± 0.0071; in the test with SW480 [3] it was 0.983 ± 0.0042. Also, the figures for the “TCF/Wnt firefly luciferase reporter signal” value with DLD1 [4] and with SW480 [5] were 1.1 ± 0.035 and 0.879 ± 0.04, respectively.
Take `C/C(=C\C(=O)OCCCCCCCCC(=O)O)C[C@@H]1OC[C@H](C[C@@H]2O[C@H]2[C@@H](C)[C@H](C)O)[C@@H](O)[C@H]1O`: the results for the cell viability in the test with DLD1 [1], in the test on HCT116 [2] and in the test on SW480 [3] were 0.973 ± 0.052, 1 ± 0.025 and 0.939 ± 0.017, respectively. In addition, the results for the “TCF/Wnt firefly luciferase reporter signal” value in the test with DLD1 [4] and in the test on SW480 [5] were 0.9545 ± 0.0021 and 1.03 ± 0.028, respectively.
Turning to `CC(C)(CO)C(O)C(=O)NCCCO` (stereo not drawn), the cell viability is 1.05 ± 0.16 in the test with DLD1 [1], 1.06 ± 0.028 with HCT116 [2] and 1.07 ± 0.064 in the test with SW480 [3]. The “TCF/Wnt firefly luciferase reporter signal” value worked out at 0.992 ± 0.068 in the test on DLD1 [4] and 0.978 ± 0.074 in the test on SW480 [5].
Turning to `Clc1ccc2c(c1)C(N1CCNCC1)=Nc1ccccc1O2`, the cell viability was determined as 1.045 ± 0.0071 in the test on DLD1 [1], 1.085 ± 0.0071 with HCT116 [2] and 0.995 ± 0.021 with SW480 [3]. Also, the “TCF/Wnt firefly luciferase reporter signal” value in the test with DLD1 [4] is 0.789 ± 0.058; with SW480 [5], 0.905 ± 0.042.
As to `NNCCc1ccccc1`, the figures for the cell viability with DLD1 [1], in the test on HCT116 [2] and with SW480 [3] were 0.995 ± 0.11, 0.943 ± 0.069 and 0.98 ± 0.042, respectively. Moreover, the “TCF/Wnt firefly luciferase reporter signal” value worked out at 1.26 ± 0.2 with DLD1 [4] and 1.22 ± 0.014 in the test with SW480 [5].
